Source: PubChem BioAssay (National Center for Advancing Translational Sciences (NCATS))
AMA1-RON2 inh: AMA1-RON2 (P. falciparum) interaction inhibition; AlphaScreen AMA1-biotinylated RON2 peptide binding; Potency, µM (doses to about 58.2 µM), for the others: top-dose activity change, negative = inhibition, usual class: inhibitors; 360,000 tested, 0.2% active; AID 720542;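 note: 0% = vehicle wells and -100% = peptide control; nearly all actives have a fitted effect of over 45% in size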
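AMA1 (3D7) with his tag at 25 nM final met compounds first, then biotinylated RON2 peptide at 25 nM; detection used donor plus acceptor beads, 10 µg/mL apiece, read by AlphaScreen after 30 min at room temperature.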
Pf growth 48h: inhibits P. falciparum growth in the first generation, 48 h; P. falciparum luciferase growth in erythrocytes, 48 h; Potency, µM (top dose mostly 28.7 µM), inactives show at the highest dose activity change, negative = inhibition, most hits filed as inhibitors; 310,000 tested, 5.9% active
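Here the parasites carry a stable luciferase gene and grow inside erythrocytes in Albumax-based RPMI medium with compound for one erythrocytic cycle. Activity is scored as loss of luminescent signal.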
HCV inh: inhibitors of hepatitis C virus infection | 340,000 tested, 3.4% active | Huh7.5.1 HCVcc-Cre infection, luciferase reporter, 44 h | Potency, µM (doses to about 41.8 µM), for inactives: top-dose activity change, negative = inhibition, most hits filed as inhibitors
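Cells seeded at 1,000/well and cultured 4 h, then compounds added followed by HCVcc-Cre virus (~0.5 moi). After 44 h further culture, luciferase substrate was added, plates held 15 min at room temperature, and luminescence read for 15 sec.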
Pf growth 96h: inhibits malaria parasite growth, 96 h; 320,000 tested, 6.9% active; P. falciparum luciferase reporter growth, 96 h; Potency, µM (titrated, usually from 28.7 µM), for the others: at the highest dose activity change, negative = inhibition, usual class: inhibitors
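P. falciparum expressing integrated firefly luciferase, in erythrocytes at 2% hematocrit, 0.05% parasitemia, incubated with compounds 96 h at 37 C, 5% CO2. Growth inhibition read as loss of luminescence; two-generation exposure targets delayed-death apicoplast inhibitors.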
An asterisk follows results filed as active; u = inconclusive; x = no result shown. The list is not random: actives were taken first. Their share in the collection is about 11%. Calls come from the whole dose curve; as a rule, active = well fitted curve in the direction sought with a large enough effect; inconclusive = small, poorly fitted or top-dose-only effect, or another doubt; inactive = no such curve, though single readings can be large; an effect the other way counts as inactive or inconclusive. Unless noted, % is set by controls: 0 for no effect and ±100 for the full control effect; potency is the fitted concentration of half-maximal effect.

SMILES | AMA1-RON2 inh | Pf growth 48h | HCV inh | Pf growth 96h
O=C(NC1CCCCC1)N1CCNCC1 | 3% | 40% | 20% | -16%
CC1CCCCN1S(=O)(=O)c1ccc(S(=O)(=O)NCCc2ccncc2)cc1 (stereo not given) | 3% | u | u | u
O=S(=O)(c1ccc(F)cc1)c1nc(-c2ccccc2)oc1N1CCOCC1 | -18% | 1% | x | -11%
CC(C)NC(=O)Nc1nnc([C@@H]2C[C@H](O)[C@@H](CO)O2)s1 | 0% | x | x | x
CNC(=O)c1ccc(=O)n(Cc2cccc(C(F)(F)F)c2)c1 | -13% | 2.9µM* | 4% | 2%
Cc1ccc(S(=O)(=O)N(C)C[C@H]2OCc3cn(nn3)CCCC(=O)N([C@H](C)CO)C[C@@H]2C)cc1 | -3% | x | x | x
CN(CC(=O)Nc1cccc(F)c1)CC(=O)Nc1cccc(S(N)(=O)=O)c1 | 61% | -6% | -9% | -1%
CCOc1ccc(-c2c(=O)n(OCc3ccccc3Br)c3ccccc3[n+]2[O-])c(OCC)c1 | -15% | u | u | -6%
Cc1ccc(NC(=O)CN2CCC(C(=O)c3ccc4c(c3)OCCO4)CC2)cc1 | -20% | x | u | 14%
CC(C)(C)N(Cc1ccc2c(c1)OCO2)C(=O)/C=C\S(=O)c1ccccc1 (stereo not given) | -10% | x | 11µM* | x
c1ccc(-c2nc(NC3CCCC3)c3ccccc3n2)cc1 | 3% | u | 1.3µM* | 10µM*
Cn1c(SCC(=O)N2CCCCC2)nc2cccnc21 | -1% | 30% | -4% | 13µM*
COc1ccnc(N2CCN(c3ccc(Cl)cc3)CC2)c1C#N | 11% | 24% | 32µM* | 103%
CC(NC(=O)C1CCN(S(=O)(=O)c2ccc(Br)s2)CC1)c1ccccc1 (stereo not given) | -11% | 0% | -7% | 24%
O=C(NN=C1CCCC1)c1cccc(Br)c1 | 50% | 7% | -8% | 15%
c1ccc(COC2COC3C(OCc4ccccc4)COC23)cc1 (stereo not given) | 16% | x | -3% | x
COc1ccc(-c2nn(-c3ccccc3)cc2/C=N/NS(=O)(=O)c2ccccc2)cc1 | 0% | u | u | 12µM*
Cc1ccc(S(=O)(=O)N(C)CC(=O)Nc2nc3ccccc3s2)cc1 | -2% | -9% | u | 6.6µM*
COc1ccc(C2CC(c3ccccc3)=NN2C(=O)CCC(=O)O)cc1 (stereo not given) | -29% | -10% | 14% | -17%
CC(C)(C)OC(=O)C[C@H]1C/C=C\C[C@H](CC(=O)NCCO)C(=O)N[C@@H](Cc2ccccc2)COC1=O | 0% | x | 2% | x
COc1cccc(OC)c1OCCCN1CCC(Cc2ccccc2)CC1 | -21% | u | 11µM* | u
CCCOc1ccc(C(=O)NC(=S)N2CCN(c3cc4c(cc3F)c(=O)c(C(=O)O)cn4CC)CC2)cc1 | 63% | 15µM* | 20% | 7%
CCN(CC)CCCN(Cc1cc2ccc(C)c(C)c2[nH]c1=O)C(=O)NC1CCCCC1 | 31% | u | 5.6µM* | 9.3µM*
O=C(Nc1ccc(C(F)(F)F)cc1)C1CCN(c2cnccn2)CC1 | 0% | u | u | 22%
CCCN1CCN(C(=O)CN2C(=O)COc3ccc(S(=O)(=O)N(CC)CC)cc32)CC1 | 15% | -2% | 6% | 2.9µM*
SMILES | AMA1-RON2 inh | Pf growth 48h | HCV inh | Pf growth 96h
CCN(CC)S(=O)(=O)c1ccc(OC(C)C)c(NC(=O)C2=COCCO2)c1 | 32% | u | u | 8.3µM*
O=[N+]([O-])c1cc([As](=O)(O)O)ccc1O | -10% | 2.6µM* | -2% | 1.7µM*
O=C1C=CC(O)(c2cc(=O)c3c(O)cc(O)cc3o2)C=C1 | 9% | 9.3µM* | u | 15µM*
O=C(NCCCSc1ccccc1)c1cc(Br)ccc1O | 10% | 11% | u | -19%
CCN(CC)S(=O)(=O)c1ccc(N2CCOCC2)c(NC(=O)c2ccccc2)c1 | -10% | u | -17% | u
COc1ccc(OC)c(NS(=O)(=O)c2ccc3c(c2)n(C)c(=O)n3C)c1 | -6% | -10% | -13% | x
COC(=O)c1ccc2c(=O)n(CC3CCCO3)c(SCC(=O)Nc3ccc(OC)cc3OC)nc2c1 (stereo not given) | 6% | 6.6µM* | 6% | u
